The values that follow come from the supplement of paper PMC7156485.

Settings in all cases: concentration: 10 µM; 24 h
Experiment [1] deals with HCC1569. The experiment can be described thus: cell number relative to DMSO (% of DMSO); higher = more cells (less growth inhibition / toxicity). Put shortly: (§1)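 Cells were seeded at 800 per well in 384-well plates with RPMI containing 10% FBS; both HCC1569 and TDF lines were used. Compounds were added at 10 µM for 24 h at 37 °C, in triplicate, before fixation in 3.7% formaldehyde and staining with a rabbit anti-H1.0 antibody, an AlexaFluor 647 secondary and DAPI. H1.0 nuclear intensity or cell number is reported as percent of the plate control using the median of replicates, and HCC1569 values were smoothed for positional effects.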

The test system of experiment [2] is TDF. The description is as above. In short, it runs like this: as §1
Experiment [3] concerns TDF. The experiment can be described thus: H1.0 immunofluorescence intensity relative to DMSO (% of DMSO); higher = stronger H1.0 induction, active = 120 or more. Put shortly:
as §1

Experiment [4] relates to HCC1569. Kind of experiment: H1.0 immunofluorescence intensity relative to DMSO (% of DMSO); higher = stronger H1.0 induction, active = 140 or more. Put shortly:
as §1

SMILES strings stand for the structures. ± gives the standard deviation of the averaged measurements.
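For H1.0 immunofluorescence intensity relative to DMSO in this document: TDF is a line of transformed human dermal fibroblasts of mesenchymal origin.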
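For cell number relative to DMSO in this document: TDF denotes transformed human dermal fibroblasts of mesenchymal origin.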

Turning to `COc1cc2c(cc1OC)-c1[nH]nc(Nc3cccc(F)c3)c1C2` [PDGF Receptor Tyrosine Kinase Inhibitor IV], the cell number in the experiment with HCC1569 [1] came out at 64.3; in the experiment with TDF [2], 8.88. The H1.0 immunofluorescence intensity in the experiment with TDF [3] is 131 (active); in the experiment on HCC1569 [4], 160 (active).

Consider `CC1C2CCC3C4CC=C5CC(N(C)C)CCC5(C)C4CCC32CN1C` (configuration not stated) [Conessine], for which the cell number worked out at 103 in the experiment on HCC1569 [1] and 104 in the experiment with TDF [2]. In addition, the H1.0 immunofluorescence intensity was 109 (inactive) with TDF [3] and 113 (inactive) in the experiment with HCC1569 [4].

Regarding `COc1cc2ncnc(Nc3ccc(O)cc3)c2cc1OC`, the figures for the cell number in the experiment on HCC1569 [1] and in the experiment on TDF [2] were 100 and 115, respectively. Further, the H1.0 immunofluorescence intensity in the experiment with TDF [3] is 89 (inactive); with HCC1569 [4] it was 96.6 (inactive).

Turning to `CCCCCC(O)C=CC1OC(=O)CC(O)C1CC=CCCCC(=O)O` (configuration not stated) [11-Dehydro-thromboxane B2], the cell number with HCC1569 [1] was 100; in the experiment on TDF [2], 97. Further, the figures for the H1.0 immunofluorescence intensity with TDF [3] and in the experiment on HCC1569 [4] were 98.6 (inactive) and 102 (inactive), respectively.

Take `Cc1cn(-c2cc(NC(=O)c3ccc(C)c(Nc4nccc(-c5cccnc5)n4)c3)cc(C(F)(F)F)c2)cn1` [Nilotinib]: the cell number in the experiment on HCC1569 [1] came out at 100; with TDF [2], 73.5. The H1.0 immunofluorescence intensity was 101 (inactive) in the experiment on TDF [3] and 94.2 (inactive) in the experiment on HCC1569 [4].

As to `CC(=O)Nc1ccc(CC(=O)O)cc1` [Actarit], the cell number in the experiment with HCC1569 [1] was 100; in the experiment on TDF [2], 103. In addition, the figures for the H1.0 immunofluorescence intensity in the experiment with TDF [3] and in the experiment with HCC1569 [4] were 97.2 (inactive) and 96.5 (inactive), respectively.

`CCN(CC)C(=O)c1ccc(Nc2nc(OCC3CCCCC3)c3[nH]cnc3n2)cc1` [Cdk2 Inhibitor IV,                 NU6140]: the values for the cell number in the experiment on HCC1569 [1] and in the experiment with TDF [2] were 73.4 and 51.1, respectively. Besides, the H1.0 immunofluorescence intensity was 98.1 (inactive) in the experiment with TDF [3] and 158 (active) in the experiment with HCC1569 [4].

For the compound `O=C1N(c2ccccc2)c2ccccc2C1(Cc1ccncc1)Cc1ccncc1` [Linopirdine], the cell number was found to be 108 in the experiment with HCC1569 [1] and 112 with TDF [2]. The results for the H1.0 immunofluorescence intensity with TDF [3] and in the experiment on HCC1569 [4] were 93.9 (inactive) and 94.7 (inactive), respectively.

In the case of `Cl.Cl.NCCNS(=O)(=O)c1cccc2cnccc12` [H-9 dihydrochloride], the cell number in the experiment on HCC1569 [1] is 102; in the experiment on TDF [2], 90.7. Further, the figures for the H1.0 immunofluorescence intensity in the experiment on TDF [3] and in the experiment on HCC1569 [4] were 107 (inactive) and 100 (inactive), respectively.

`O=c1cc(-c2ccc(O)cc2)oc2cc(O)c(C3OC(CO)C(O)C(O)C3O)c(O)c12` (configuration not stated) [Isovitexin]: the cell number in the experiment on HCC1569 [1] was determined as 99.9; with TDF [2], 109. The H1.0 immunofluorescence intensity with TDF [3] was 94.3 (inactive); with HCC1569 [4], 88.1 (inactive).

For `C=CC(C)(C=Cc1ccc(O)cc1)CCC=C(C)C` (configuration not stated) [Bakuchiol], the cell number in the experiment with HCC1569 [1] amounted to 84.7 ± 3.6; with TDF [2], 91.2 ± 4.6. The H1.0 immunofluorescence intensity with TDF [3] was 97.7 (inactive); in the experiment with HCC1569 [4] it was 96.8 (inactive).

Turning to `CC1(C)CCC(C)(C)c2cc(C(=O)Nc3ccc(C(=O)O)cc3)ccc21`, the figures for the cell number in the experiment on HCC1569 [1] and in the experiment on TDF [2] were 101 and 104, respectively. Besides, the H1.0 immunofluorescence intensity in the experiment on TDF [3] was 91.8 (inactive); with HCC1569 [4] it was 109 (inactive).

Turning to `CN1CCc2cc(Cl)c(O)cc2C(c2ccccc2)C1.Cl` (configuration not stated), the cell number with HCC1569 [1] was found to be 103; in the experiment on TDF [2], 104. Further, the H1.0 immunofluorescence intensity in the experiment with TDF [3] was 88.5 (inactive); in the experiment with HCC1569 [4], 94.6 (inactive).

`Cc1ccccc1C(C(=O)NC1CCCCC1)N(C(=O)Cn1ccnc1C)c1cccc(F)c1` (configuration not stated): the cell number turned out to be 94.3 with HCC1569 [1] and 106 in the experiment on TDF [2]. The H1.0 immunofluorescence intensity in the experiment with TDF [3] was 95.3 (inactive); in the experiment with HCC1569 [4] it was 105 (inactive).

`CCCCCC(=O)C=CC=CCCCCCCCC(=O)O` [13-Ketooctadecadienoioc acid]: the cell number was determined as 99.9 with HCC1569 [1] and 97.6 in the experiment with TDF [2]. Moreover, the results for the H1.0 immunofluorescence intensity in the experiment with TDF [3] and in the experiment on HCC1569 [4] were 95.9 (inactive) and 103 (inactive), respectively.

Consider `CCCCCCCCCCCCCCCC(=O)C(F)(F)F`, for which the cell number in the experiment on HCC1569 [1] is 103; in the experiment on TDF [2], 108. Besides, the H1.0 immunofluorescence intensity is 93.3 (inactive) in the experiment with TDF [3] and 94.4 (inactive) in the experiment with HCC1569 [4].

In the case of `CC(=O)O.NC(N)=NN=Cc1c(Cl)cccc1Cl` [Guanabenz acetate], the figures for the cell number in the experiment with HCC1569 [1] and in the experiment on TDF [2] were 104 and 98, respectively. Further, the values for the H1.0 immunofluorescence intensity in the experiment on TDF [3] and in the experiment on HCC1569 [4] were 106 (inactive) and 97.8 (inactive), respectively.

With `COc1ccc(C=C2c3ccccc3C(=O)c3ccccc32)cc1O` [10-(3-hydroxy-4-methoxybenzylidene)-9(10H)-anthracenone], the cell number stood at 62.7 in the experiment with HCC1569 [1] and 10.4 with TDF [2]. The H1.0 immunofluorescence intensity in the experiment on TDF [3] is 189 (active); in the experiment on HCC1569 [4], 207 (active).

As to `COc1ccccc1Oc1c(NS(=O)(=O)c2ccc(C(C)(C)C)cc2)nc(-c2ncccn2)nc1OCCO` [Bosentan], the cell number in the experiment with HCC1569 [1] is 99.5; in the experiment on TDF [2], 98.2. The H1.0 immunofluorescence intensity in the experiment on TDF [3] is 98.9 (inactive); with HCC1569 [4] it was 107 (inactive).

Turning to `Cc1nc2c([nH]1)c(=O)n(C)c(=O)n2Cc1ccco1` [Furafylline], the cell number amounted to 103 ± 5.7 in the experiment on HCC1569 [1] and 107 ± 11 with TDF [2]. Besides, the H1.0 immunofluorescence intensity was 94.5 (inactive) with TDF [3] and 103 (inactive) with HCC1569 [4].

For the compound `O=C1c2c(O)cc(O)cc2OC(c2ccc(O)c(O)c2)C1O` (single isomer, unassigned; (+)) [(+)-Taxifolin], the cell number in the experiment on HCC1569 [1] stood at 99.5; with TDF [2] it was 83.9. Moreover, the H1.0 immunofluorescence intensity with TDF [3] is 105 (inactive); with HCC1569 [4], 102 (inactive).

For the compound `NC(=O)OCC(COC(N)=O)c1ccccc1` [Felbamate], the cell number is 111 ± 15 in the experiment on HCC1569 [1] and 109 ± 1.2 in the experiment with TDF [2]. The H1.0 immunofluorescence intensity in the experiment with TDF [3] was 97 (inactive); in the experiment with HCC1569 [4] it was 93.1 (inactive).

As to `CN1CCCN=C1C=Cc1cccs1.O=C(O)c1cc2ccccc2c(Cc2c(O)c(C(=O)O)cc3ccccc23)c1O` [Pyrantel Pamoate], the figures for the cell number with HCC1569 [1] and in the experiment on TDF [2] were 94.4 and 109, respectively. In addition, the H1.0 immunofluorescence intensity was 88.8 (inactive) in the experiment on TDF [3] and 115 (inactive) in the experiment on HCC1569 [4].
